Assay [1] deals with Estrogen receptor (Homo sapiens) (UniProt P03372). As to the kind of experiment: CCTE_Deisenroth_AIME_96WELL_LUC_Active: CCTE's 96-well Estrogen Receptor Transactivation Assay with AIME metabolic competence (ERTA luciferase; metabolism positive), Deisenroth Lab (AID 2284023; active means hit-call score of the fitted dose curve at least 0.9, where 1 is the maximum). The gist of the method:
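Chemicals pre-incubated 2 h with alginate-immobilized phenobarbital/beta-naphthoflavone-induced male Sprague Dawley rat liver S9, then medium transferred to VM7Luc4E2 cells for 24 h luciferase read-out. 10-point series 0.002 - 200 uM; fitted relative to 17beta-estradiol.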

Assay [2] has the same target. As to the kind of experiment: CCTE_Deisenroth_AIME_96WELL_LUC_Inactive: CCTE's 96-well Estrogen Receptor Transactivation Assay without AIME metabolic competence (ERTA luciferase; metabolism negative), Deisenroth Lab (AID 2284025; active means hit-call score of the fitted dose curve at least 0.9, where 1 is the maximum). An outline of the steps:
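VM7Luc4E2 breast cells, luciferase read 24 h after dosing with medium pre-incubated 2 h on alginate-water lids (metabolism negative). 10-point series 0.002–200 uM, single technical replicate, n≥4; fit relative to 17beta-estradiol.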

A short description of assay [3]: CCTE_Deisenroth_AIME_96WELL_CTox_Active: Cytotoxicity Assessment (CTOX) in CCTE's 96-well Estrogen Receptor Transactivation Assay with AIME metabolic competence (metabolism positive), Deisenroth Lab (AID 2284028; active means hit-call score of the fitted dose curve at least 0.9, where 1 is the maximum). The gist of the method: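 Chemicals (0.002–200 uM) were first incubated 2 h with alginate-immobilized phenobarbital/beta-naphthoflavone-induced male rat liver S9; conditioned medium then went onto VM7Luc4E2 cells for 24 h, with viability read by protease-substrate fluorescence, fitted bidirectionally.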

A short description of assay [4]: CCTE_Mundy_HCI_hNP1_Casp3_7: CCTE's Caspase-Glo 3/7 Assay in human neuroprogenitor cells for Apoptosis, Mundy Lab (AID 2284240). An outline of the steps: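 Neuroepithelial-lineage stem cells from WA09 embryonic cells were treated with chemicals after 40–44 h of culture. Twenty-four hours later, caspase-3/7 activation was detected luminescently after a 30 min room-temperature reagent step, with DMSO as baseline.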

A short description of assay [5]: CCTE_Mundy_HCI_hNP1_CellTiter: CCTE's Cell Titer-Glo 2 Assay in human neuroprogenitor cells for Viability, Mundy Lab (AID 2284241; active means hit-call score of the fitted dose curve at least 0.9, where 1 is the maximum). The gist of the method:
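Measures ATP content in human neural progenitors derived from WA09 embryonic cells. Read-out at 26.5 hours after dosing, with DMSO serving as the negative control and baseline.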
(In general: In ATP-based viability assays light output follows the ATP content of the culture.)

Assay [6] in a line: CCTE_Mundy_HCI_iCellGluta_NOG_NeuriteCount: CCTE's Neurite Outgrowth Assay in iCellGluta cells for Neurite Count, Mundy Lab (AID 2284342; active means hit-call score of the fitted dose curve at least 0.9, where 1 is the maximum;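 further: chemical exposure about 48 hours starting 2 hours after plating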).
A short description of assay [7]: CCTE_Padilla_ZF_Score.Craniofacial: CCTE's 144 Hour Post-fertilization zebrafish Assay Score for Craniofacial Malformation, Padilla Lab (AID 2284405). An outline of the steps: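 Wild-type zebrafish embryos (with chorions), one per well in 10% Hanks', were dosed at 6–8 hpf in sealed plates and kept at 26C. They were rinsed at 5 dpf. At 6 dpf two blinded assessors scored craniofacial malformations by brightfield stereomicroscopy.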

The nature of assay [8]: CCTE_Padilla_ZF_Score.Edema: CCTE's 144 Hour Post-fertilization zebrafish Assay Score for Edema Malformation, Padilla Lab (AID 2284406). The gist of the method:
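Wild-type zebrafish embryos, one per well in Hanks' solution, dosed at 6-8 hpf, sealed and reared at 26C on a 14:10 h cycle; rinsed on 5 dpf. At 6 dpf, blinded assessors scored edema by stereomicroscopy.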

The nature of assay [9]: CCTE_Padilla_ZF_Score.Spine: CCTE's 144 Hour Post-fertilization zebrafish Assay Score for Spine Malformation, Padilla Lab (AID 2284407). An outline of the steps:
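Wild-type zebrafish embryos, one per well in Hanks' solution, dosed at 6–8 hpf in sealed plates at 26C, 14:10 h light:dark; rinsed at 5 dpf. Two blinded assessors scored spinal defects by stereomicroscopy at 6 dpf; fitted versus DMSO.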

Assay [10] in a line: CCTE_Padilla_ZF_Score.Swim_bladder: CCTE's 144 Hour Post-fertilization zebrafish Assay Score for Swim Bladder Malformation, Padilla Lab (AID 2284408). The gist of the method: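 Wild-type zebrafish embryos, one per well in 10% Hanks', dosed at 6–8 hpf, sealed, reared at 26C and rinsed at 5 dpf. Blinded assessors scored uninflated swim bladder by stereomicroscopy at 6 dpf, relative to DMSO.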

The nature of assay [11]: CCTE_Padilla_ZF_Score.Position: CCTE's 144 Hour Post-fertilization zebrafish Assay Score for Position, Padilla Lab (AID 2284409). The gist of the method:
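Wild-type zebrafish embryos (with chorions) exposed singly from 6–8 hpf in sealed wells of Hanks' solution at 26C, rinsed at 5 dpf. At 6 dpf, blinded assessors scored abnormal water-column position by brightfield stereomicroscopy, relative to DMSO.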

A short description of assay [12]: CCTE_Padilla_ZF_Score.Living: CCTE's 144 Hour Post-fertilization zebrafish Assay Score for Viability, Padilla Lab (AID 2284410).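 Further: larval death at 6 dpf judged by absent heartbeat or coagulation.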 The gist of the method:
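Wild-type zebrafish embryos were exposed singly from 6–8 hpf in sealed wells of Hanks' solution at 26C, then rinsed at 5 dpf. At 6 dpf, blinded assessors scored mortality (no heartbeat or coagulation) by stereomicroscopy, fitted against DMSO.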

Assay [13] is described as follows: CCTE_Padilla_ZF_Score.General: CCTE's 144 Hour Post-fertilization zebrafish Assay Score for General Malformation, Padilla Lab (AID 2284411). An outline of the steps: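 Wild-type zebrafish embryos were plated singly at 6-8 hpf in 10% Hanks' and exposed in sealed wells at 26C until rinsed on 5 dpf. At 6 dpf two blinded assessors scored mortality, hatching and malformations by stereomicroscopy; gain-of-signal versus DMSO.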

The nature of assay [14]: CCTE_Padilla_ZF_Score.Tail: CCTE's 144 Hour Post-fertilization zebrafish Assay Score for Tail Malformation, Padilla Lab (AID 2284414). An outline of the steps:
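Wild-type zebrafish embryos, one per well in 200 uL 10% Hanks', dosed at 6-8 hpf, sealed, and kept at 26 C on a 14:10 h light cycle. Chemical was rinsed out at 5 dpf. Blinded brightfield scoring of tail defects followed at 6 dpf.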

Assay [15] in a line: CCTE_Padilla_ZF_Score.Blood_pooling: CCTE's 144 Hour Post-fertilization zebrafish Assay Score for Blood Pooling, Padilla Lab (AID 2284415). An outline of the steps:
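Wild-type outbred zebrafish embryos, one per well in 10% Hanks', exposed from 6–8 hpf in sealed plates at 26C on 14:10 h light:dark, rinsed at 5 dpf. Blinded stereomicroscope scoring of blood pooling at 6 dpf; gain-of-signal versus DMSO.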

Assay [16] can be described thus: CCTE_Padilla_ZF_Score.Any: CCTE's 144 Hour Post-fertilization zebrafish Assay Score for Any Mortality or Malformation, Padilla Lab (AID 2284416). An outline of the steps:
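Wild-type zebrafish embryos with chorions, one per well in 10% Hanks' from 6–8 hpf, dosed in sealed plates at 26 C, 14:10 h light:dark; rinsed at 5 dpf; blinded scoring at 6 dpf for death or malformation, versus DMSO.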

Results filed as inconclusive are left out. Activity calls are given as the source filed them. How the source made its calls, unless noted: active means hit-call score of the fitted dose curve at least 0.9, where 1 is the maximum; inactive means score below 0.9.

Sequence of Estrogen receptor (Homo sapiens) (P03372 whole entry, looked up): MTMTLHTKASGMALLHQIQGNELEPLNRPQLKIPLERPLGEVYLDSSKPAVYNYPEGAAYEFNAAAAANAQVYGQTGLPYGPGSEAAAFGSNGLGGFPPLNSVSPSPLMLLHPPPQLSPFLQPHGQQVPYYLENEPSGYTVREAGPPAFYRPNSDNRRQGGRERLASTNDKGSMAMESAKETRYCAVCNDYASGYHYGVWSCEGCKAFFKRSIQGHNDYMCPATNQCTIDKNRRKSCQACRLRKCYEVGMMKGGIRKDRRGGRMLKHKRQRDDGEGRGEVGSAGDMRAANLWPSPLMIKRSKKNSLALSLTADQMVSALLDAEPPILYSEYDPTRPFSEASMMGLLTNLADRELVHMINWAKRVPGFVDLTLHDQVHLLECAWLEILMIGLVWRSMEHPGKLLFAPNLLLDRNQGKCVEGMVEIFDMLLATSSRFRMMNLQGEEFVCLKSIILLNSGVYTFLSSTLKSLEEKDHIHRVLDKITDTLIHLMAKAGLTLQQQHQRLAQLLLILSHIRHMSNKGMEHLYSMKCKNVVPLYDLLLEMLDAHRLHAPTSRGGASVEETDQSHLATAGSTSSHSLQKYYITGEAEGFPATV

Broadly, the AC50 is the concentration giving half of the maximal activity seen. As to `c1ccc(CCCc2ccccc2)cc1`, the outcome in assay [1] and in assay [3] was inactive. In [2], the AC50 is 37.4 µM (active).
Regarding `C/C(=C\c1ccccc1)c1ccccc1`, the AC50 in [1] was 20.6 µM (active); in assay [2], 37.2 µM (active).
Consider `O=C(CC(=O)C(F)(F)F)C(F)(F)F`, for which the call in assay [4], in [5], in assay [6], in assay [7], in [8] and in [9] was inactive. Further, the outcome in assay [10], in assay [11], in assay [12], in [13], in assay [14] and in assay [15] was inactive. Further, the compound was called inactive in [16].

(Values after PubChem BioAssay (EPA / NIEHS).)
